Bioassay records from PubChem BioAssay.
Most compounds without a hit are left out; they make up all but 2.1% or so of the library.
NSD2 inh: NSD2 histone methyltransferase inhibitors, primary screen, biochemical, AlphaScreen, single concentration, set 2; NSD2 peptide methylation, 120 min; inhibition, % at 12.5 µM; 0.54% of 310,000 active; in the data active means inhibition above about 50%
MLL AF4-AF9 inh: inhibitors of AF4 peptide binding to AF9, primary screen, biochemical, AlphaScreen, biotin-AF4 peptide, FLAG-AF9, single point | Protein AF-9 (Homo sapiens), P42568 | inhibition, % at 10 µM | 0.47% of 350,000 active | AID 651704, 2012;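 active means every replicate reaching a set inhibition limit, whatever the replicate mean, cut at about 25% in these data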;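 further: 0% = plate neutral control median and 100% = total signal loss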
HIV Env fusion: inhibitors of HIV-1 Env-driven cell-cell fusion, primary screen, HeLa-JRFL effector, CEM21 target cells, luciferase. inhibition, % at 12.3 µM. 1.1% of 360,000 active. AID 651610, 2012;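 active means mean replicate inhibition score of at least 50 and every replicate individually at or above 50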;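 further: 0% = plate neutral controls and 100% = maraviroc near 300 nM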
PGC1a acetyl inh: inhibitors of PGC1a acetylation signal, primary screen, cell-based, U2OS, AlphaScreen, inhibitor mode. AlphaScreen anti-acetyl-lysine; with virally co-expressed GCN5 acetyltransferase. inhibition, % at 15.6 µM. 0.17% of 350,000 active;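 active means every replicate shows inhibition of at least 40%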;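 further: 0% = neutral control wells and 100% = positive control wells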
GSIS activator: GLuc luminescence reporter in INS-1E cells, primary screen for activators of glucose-dependent secretion of insulin. INS-1E GLuc reporter insulin secretion, 2-3 h. activation, % at 16.6 µM. 0.61% of 370,000 active;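 active means lowest replicate activation of at least 40%, so every replicate reaches that level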;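 further: 0% = median of neutral control wells and 100% = median of IBMX positive control wells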
* = called active by the depositor; u = inconclusive; x = not tested or not shown; + = active, no number; ! = not active in a repeat; [ ] = another dose, or the depositor's remark.

SMILES	NSD2 inh	MLL AF4-AF9 inh	HIV Env fusion	PGC1a acetyl inh	GSIS activator
O=C(CN1CCCCC1)Nc1ccc(N2CCCCCC2)cc1	18	31*	-12	x	-9
O=C(NCC1CCCN1S(=O)(=O)c1cccs1)c1ccc(F)cc1 (centres undefined)	-2	-79	1	-4	5
C[C@H]1CN([C@@H](C)CO)C(=O)c2cc(NC(=O)Cc3cn(C)c4ccccc34)ccc2O[C@@H]1CN(C)S(=O)(=O)c1cn(C)cn1	x	-11	x	-2	-8
Cc1ccc([N+](=O)[O-])cc1NC(=O)c1ccc(C(C)(C)C)cc1	0	-38	x	-9	9
C[C@H](CO)N1C[C@H](C)[C@H](CN(C)S(=O)(=O)c2cccs2)Oc2ccc(NC(=O)Nc3ccc(C(F)(F)F)cc3)cc2CC1=O	x	0	61*[16.7 µM]	2	-34
CC1(C)Cc2c(C#N)c(NCc3ccco3)nc(-c3ccco3)c2CO1	-4	x	x	-1	x
COc1ccc(N2CCN(Cc3cc(OC)c(O)c([N+](=O)[O-])c3)CC2)cc1	1	x	x	-3	29
CN1CCN(c2cc(-c3cc(O)c4ncccc4c3)ccn2)CC1	x	84*	29	x	27
COc1ccc(-c2ccc3c(c2)[C@@H]2[C@@H](CCN2C(=O)C2CCC2)[C@H](CO)N3C)cc1	x	33*	1[16.7 µM]	5	-38
O=C(Nc1cccc2[nH]ncc12)c1ccc(F)cc1	0	x	74*	u	x
C[C@@H]1CN([C@H](C)CO)S(=O)(=O)c2ccc(C#Cc3cccnc3)cc2O[C@@H]1CN(C)C(=O)Nc1ccc2c(c1)OCO2	x	7	22[16.7 µM]	7	-36
O=C(NCCN1CCOCC1)c1ccc(Cl)c(S(=O)(=O)N2CCOCC2)c1	-2	-1	-10	x	19
COc1ccc([C@H]2CC(=O)C=C(c3ccc(F)cc3OCc3ccccc3)C2)cc1OC	x	-3	72*	x	x
C[C@H]1CN([C@@H](C)CO)C(=O)CCCn2cc(nn2)CO[C@@H]1CN(C)C(=O)Nc1ccc(N2CCCCC2)cc1	x	38*!	13	8	-15
Cc1ccc(C(=O)NC2CC3CCCC(C2)N3C(=S)NCc2ccco2)cc1 (centres undefined)	2	0	7	-5	-19
C[C@H](CO)N1C[C@H](C)[C@@H](CN(C)C(=O)Nc2ccccc2)Oc2ccc(NC(=O)CCCCCC(=O)Nc3ccccc3N)cc2CC1=O	x	0	x	15	0
CCCCn1nnnc1C1(C)CCC(=O)N1Cc1cc(OC)ccc1OC (centres undefined)	x	-2	-2	x	14
NN=C1C(=O)c2cccc3cccc1c23	1	0	x	3	x
O=c1[nH]c2nc(Cl)nc(Cl)c2[nH]1	-2	1	x	74*	18
CCOC(=O)Cn1c(COc2ccccc2OC)[n+](C)c2ccccc21	5	-1	-11	2	x
CC(C)NC(=O)Nc1ccc2c(c1)CC(=O)N([C@@H](C)CO)C[C@H](C)[C@@H](CN(C)S(=O)(=O)c1cccs1)O2	x	-7	-4[16.7 µM]	0	18
O=C(Nc1ccc(Cc2ccncc2)cc1)C1CCC(N2C(=O)C3C4C=CC(C5CC45)C3C2=O)CC1 (centres undefined)	-8	x	1	-20	-15
O=C(Nc1cc(S(=O)(=O)N2CCCCC2)ccc1O)c1ccccc1NS(=O)(=O)c1ccc(F)cc1	0	0	6	-10	-51
O=C(c1ccc(Cl)c(S(=O)(=O)N2CCCCCC2)c1)N1CCN(c2ccccn2)CC1	2	x	63*	9	-17
O=C(CSC1=Nc2ccccc2C2=NC(Cc3c[nH]c4ccccc34)C(=O)N12)NC1CCCCC1 (centres undefined)	0	x	114*	5	x
CC[C@@H](C)[C@H](CNC)NC[C@@H](Cc1cccc2ccccc12)NCCc1cccc(C(F)(F)F)c1	x	x	u	x	+
Cc1ccc(C2=Nc3ccccc3N=C(C(Cl)Cl)C2)cc1	19	10	-24	-2	-1
CCn1c(SCC(=O)Nc2ccc3c(c2)oc2ccccc23)nnc1-c1ccc(N)cc1	x	x	42	14	73*
